Sampled rows, rich in hits. Any-hit rate of the full collection: about 3%.
Nrf2 ARE act: activates Nrf2 signaling | Potency, µM (highest dose often 46.1 µM), inactives show top-dose activation, hits mostly activators | AREc32 ARE-luciferase reporter (MCF7-derived line), luminescence, 24 h | 410,000 tested, 0.31% active; also: potency is read from the fitted curve at half-maximal effect; % of control where 0% means no effect; nearly all actives have a fitted effect of over 65% in size
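Cells of the AREc32 ARE-luciferase line are plated in OPTI-MEM containing 5% FBS and left overnight at 37 deg C. Compounds are pinned in, incubation continues 24 hr, and firefly luciferase signal is then measured.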
D3 ag: D3 dopamine receptor (human) agonism; AID 652048; D3R DiscoveRx beta-arrestin cells, luminescence, 90 min; max activation, %; P35462; 410,000 tested, 0.58% active; in the data active = max activation above about 30%; also: 0% is about no effect
Target sequence (P35462 whole entry, looked up): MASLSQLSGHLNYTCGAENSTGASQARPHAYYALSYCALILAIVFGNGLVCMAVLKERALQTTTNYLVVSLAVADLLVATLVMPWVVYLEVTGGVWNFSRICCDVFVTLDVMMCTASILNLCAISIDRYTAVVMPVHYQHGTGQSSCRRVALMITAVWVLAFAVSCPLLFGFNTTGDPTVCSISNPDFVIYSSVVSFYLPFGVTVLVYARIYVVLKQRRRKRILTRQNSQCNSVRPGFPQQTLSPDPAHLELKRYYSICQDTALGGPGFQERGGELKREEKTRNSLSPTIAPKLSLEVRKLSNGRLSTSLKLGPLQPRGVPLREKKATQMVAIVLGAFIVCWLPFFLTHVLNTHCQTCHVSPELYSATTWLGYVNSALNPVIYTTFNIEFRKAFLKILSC
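Cells at 1500/well, incubated overnight, then treated with pinned compounds (dopamine as control) for 90 min at 37 degrees C. DiscoveRx reagent added for 30 - 60 minutes at room temperature; luminescence read.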
GRP78 ERSR act: inducers of ER stress response in human glioma cells; Potency, µM, without a hit: at the top dose activation, most hits filed as activators; 420,000 tested, 0.02% active; U87-MG GRP78 promoter luciferase reporter, 16 h; also: potency is read from the fitted curve at half-maximal effect; series mostly up to about 76 µM; % of control where 0% means no effect; nearly all actives have a fitted effect of over 35% in size
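Stably transfected U87-MG human glioma cells carrying a GRP78-based luminescent sensor were seeded at 1000 cells/well, pin-dosed with compounds and incubated 16 h. Luciferase reagent was then added, and end-point luminescence was read after 10 min at room temperature.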
D3 antag: blocks the human D3 dopamine receptor. P35462. 360,000 tested, 2.5% active. max response, negative = inhibition, %. D3R cells, DiscoveRx beta-arrestin luminescence, antagonist mode; stronger effect = lower value; in the data active = max response below about -50%; inconclusive = no clear call, values can overlap the other calls; also: % is scaled to controls: 0 for no effect and ±100 for the full control effect
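Cells expressing the human receptor were seeded at 1500 cells/well, incubated overnight at 37 degrees C in 5% CO2, then exposed to library compounds with dopamine controls for 90 minutes at 37 degrees C before luminescent detection.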
* hit, by the source's call; ? = inconclusive; · = no result given; [ ] = remark or other dose. Unless noted, calls follow the shape of the dose curve; as a rule, active = well fitted curve in the direction sought with a large enough effect; inconclusive = small, poorly fitted or top-dose-only effect, or another doubt; inactive = no such curve, though single readings can be large; an effect the other way counts as inactive or inconclusive.

SMILES	Nrf2 ARE act	D3 ag	GRP78 ERSR act	D3 antag
C=CCn1c(CCCNC(=O)C(C)(C)C)nc2ccccc21	-1.2%	5.1	0.6%	1.0
O=c1cc(CO)oc(C(Nc2ccccn2)c2ccccc2F)c1O (configuration not stated)	7.6%	-5.0	-3.6%	-50.5*
OC(c1ccccc1)C1CN(Cc2ccccc2)CCC1(O)c1ccccc1 (configuration not stated)	2.6%	-37.0	-2.2%	-58.5*
COc1cc2c(c(OC)c1OC)-c1c(cc3c(c1OC)OCO3)CC(C)C(C)(O)C2OC(=O)c1ccccc1 (configuration not stated)	·	·	-8.3%	·
S=C(Nc1ccc(CN2CCCCC2)cc1)Nc1cccc(Cl)c1Cl	4.7%	-54.8	-5.0%	-75.8*
O=[N+]([O-])c1cc([N+](=O)[O-])c2c(=Nc3ccccc3)n(-c3ccccc3)n(O)c2c1	14.1µM*	-2.3	19.7%	?
CCOC(=O)C1(C)CCCN(C(=O)c2ccccc2)C1 (configuration not stated)	-0.8%	-19.9	-3.1%	-60.8*
CC(C)OC(=O)OCOP(=O)(CO[C@H](C)Cn1cnc2c(N)ncnc21)OCOC(=O)OC(C)C	·	-1.5	-3.9%	·
CCn1nccc1C(=O)Nc1nc2ccccc2n1CCN1CCCCC1	1.9%	-6.3	-5.9%	-87.2*
O=C(O)CN1C(=O)NC2(CCCc3ccccc32)C1=O (configuration not stated)	-0.7%	-6.4	-4.6%	-19.4
COc1ccc(OC)c(NC(=O)C2(C)CCN2Cc2ccccc2OC(F)F)c1 (configuration not stated)	3.8%	91.8*	-3.1%	43.2
CCOc1ccc(NC(=O)c2ccc(CN3CCc4ccccc4C3)cc2)cc1	-0.1%[9.22 µM]	-21.5	-5.6%	?
CC(C)c1c(C(=O)NCc2ccccn2)cnn1-c1nccc(-c2ccccc2F)n1	·	·	-0.8%	·
Cc1ccc(NC(=O)/C=C/c2ccc(S(=O)(=O)N3CCOCC3)cc2)cc1S(=O)(=O)N(C)C	-0.3%	28.9	-0.8%	-110.7*
C=CCSc1nc2ccccc2n2cnnc12	6.9%	0.0	-1.4%	6.7
O=C1NC[C@H](Cc2ccccc2)N(CC2CCN(CCc3ccccc3)CC2)C1=O	0.1%	-37.5	-0.9%	-19.4
CN(Cc1ccccc1)CC(O)COc1ccc(CNCCOc2cccnc2)cc1 (configuration not stated)	-0.6%	61.2*	2.8%	-9.9
Cc1cc(OCC(O)CN2CCc3ccccc3C2)cc(C(C)C)c1 (configuration not stated)	-1.1%	-0.3	-0.8%	-68.1*
Cc1nc(NCc2ccco2)c2c3c(sc2n1)CCC3	28.2%	4.7	-1.7%	5.0
O=S(=O)(Nc1c(Br)cc(Br)c2cccnc12)C1CC1	·	·	-4.0%	·
Cc1ccc(C(=O)CC(=O)c2ccc(C)cc2O)cc1	-1.0%	-6.1	3.4%	-77.4*
O=C(Cn1cc(COc2ccc(Br)cc2[N+](=O)[O-])nn1)c1ccc(O)cc1	2.3%	-14.5	-1.1%	-58.9*
COc1cccc(-c2nc3cc(SC)ccc3cc2CN(C(=O)c2sccc2C)C2CC2)c1	·	·	-0.5%	·
COc1cc(=O)n2c(c1C(=O)NCc1ccco1)CCN(Cc1c(F)cccc1F)CC2	·	·	-3.1%	·
COc1ccccc1/C=C/C(=O)OC(C)CN1CCCCC1 (configuration not stated)	-0.8%	-13.6	-1.7%	-59.7*
SMILES	Nrf2 ARE act	D3 ag	GRP78 ERSR act	D3 antag
Cn1c(C(=O)NCCCN2CCCCCC2)cc2c(=O)n(C)c3ccccc3c21	?	-8.1	-3.7%	-7.5
NC(=O)[C@@H]1CCCN1C(=O)CCN1Cc2ccccc2OC(c2ccccc2F)C1 (some centres not stated)	·	·	-4.6%	·
C[C@H](CO)N1C[C@H](C)[C@@H](CN(C)C(=O)Nc2ccccc2)Oc2ccc(NS(=O)(=O)c3ccccc3)cc2C1=O	-0.9%	-3.0	-4.6%	8.2
O=C(C[n+]1ccccc1Cl)c1cccc([N+](=O)[O-])c1	·	·	-3.2%	·
COc1cc2c(-c3ccc4cc[nH]c4c3)c(-c3ccsc3)oc(=O)c2cc1OC	10.2%	51.7*	2.4%	2.2
COc1ccc2[nH]cc(C(=O)CNc3nccs3)c2c1	·	·	-4.8%	·
c1ccc2[nH]ccc2c1	·	49.8*	-4.8%	·
COc1ccc(C2=NC(c3ccc(Cl)cc3)C(c3ccc(Cl)cc3)N2C(=O)N2CCNC(=O)C2)c(OC(C)C)c1 (configuration not stated)	·	·	3.0%	·
O=[N+]([O-])c1ccc(N2CCN(Cc3cccc([N+](=O)[O-])c3)CC2)cc1	1.2%[9.22 µM]	-13.3	-4.1%	-19.7
Cc1cccnc1C(NC(=O)C1CCN(Cc2ccc(Cl)cc2)CC1)c1ccccc1 (configuration not stated)	0.2%[9.22 µM]	-28.6	-3.4%	-102.4*
O=C(CCc1ccccc1)NC(NC(=S)Nc1ccc(Br)cc1)C(Cl)(Cl)Cl (configuration not stated)	7.6%	-13.8	7.0%	-90.8*
CCN(Cc1ccccc1)S(=O)(=O)c1ccc(F)c(C(=O)Nc2ccc(C(C)C)cc2)c1	0.6%	-2.0	0.6%	·
Cc1ccc(C)c(NC(=S)NC(NC(=O)OCc2ccccc2)C(Cl)(Cl)Cl)c1 (configuration not stated)	5.4%	-3.3	-0.4%	?
CC(=O)Nc1ccc(OCc2cn(CC(=O)c3ccc(O)cc3)nn2)cc1	0.0%	-21.4	-3.6%	-113.9*
O=C1OC(c2ccccc2)=NC12CC2c1ccc(Cl)cc1 (configuration not stated)	6.9%	-2.6	-1.3%	-72.8*
COc1cc(=O)n2c(c1C(=O)N(C)Cc1nonc1C)CCN(Cc1ccccc1F)CC2	·	·	-2.8%	·
Clc1ccc[n+](CCCCC[n+]2cccc(Cl)c2)c1	·	·	-0.9%	·
COc1ccc(C(CNC(=O)CN(C)S(=O)(=O)c2ccc(C)cc2)N2CCCC2)cc1 (configuration not stated)	0.5%	-13.8	-1.2%	-98.8*
CCOC(=O)C1CCN(Cc2cnc(Oc3ccc(C(C)(C)C)cc3)s2)CC1	-0.2%	-1.1	-5.4%	-93.2*
O=C(NCc1cccnc1)c1cnn(-c2ncc3c(n2)-c2ccccc2CCC3)c1C1CC1	·	·	-3.7%	·
CCc1ccc(NC(=O)CC2C(=O)N(c3ccc(Cl)cc3)C(=O)N2Cc2cccs2)cc1 (configuration not stated)	5.4%	43.4*	-2.0%	·
c1coc(CNc2ncnc3c2oc2ccccc23)c1	1.58µM*	16.0	1.4%	14.8
Cc1cc(N2C(=O)CC(N3CCN(C(c4ccccc4)c4ccccc4)CC3)C2=O)no1 (configuration not stated)	3.9%	-5.4	-7.2%	-55.1*
COc1ccc(C[C@@H]2CN3C(=NC[C@@H]3C)N2CCNC(=O)c2ccc(C)c(Br)c2)cc1	-1.8%	-58.4	-4.1%	-51.7*
Nc1nc(Cl)cc(N2CCC(c3cc(-c4ccc(Cl)cc4)n[nH]3)CC2)n1	6.0%	14.5	-4.7%	34.4
CCOc1ccc(C(=O)Cc2ccc3oc(C(=O)O)cc3c2)c(O)c1	-0.2%	-18.7	-4.8%	-62.4*
O=C(NC(c1ccc(Cl)cc1)c1ccsc1)C1CCN(Cc2cccc(Cl)c2)CC1 (configuration not stated)	-0.3%	-18.4	-5.1%	-50.4*
COc1ccccc1N1CCN(Cc2cc3c(cc2Br)OCCO3)CC1	0.7%	-19.9	-5.8%	-75.7*

Bioassay records deposited in PubChem by National Center for Advancing Translational Sciences (NCATS).
